Screen size: about 220,000 compounds; about 2,400 (1.1%) were called active. Where a call stands in place of a potency, no number is given. Inconclusive results (about 7%) are left out. The sample holds actives, similar compounds and a random draw of the others, so the mix is not that of the screen. The call rests on the fitted dose curve; in most records, active means well fitted inhibition curve with a large enough effect; inconclusive means small, poorly fitted or top-dose-only effect, or effect the other way; inactive means no such curve, though single readings can be large or run the other way.
Potency means the concentration at half of the fitted maximal effect.

A short description of the assay: qHTS Multiplex Assay to Identify Dual Action Probes in a Cell Model of Huntington: Aggregate Formation (GFP). Further: nearly all actives have a fitted effect of over 60% in size. The following applies: PC12 HttQ103-GFP aggregates, Acumen cytometry, 40 h; series mostly up to 9.22 µM. In short, it runs like this: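 Aggregate formation scored by laser-scanning cytometer (488 excitation, 500–530 emission) in lysed PC12 cells expressing Q103-GFP after 100 nM tebufenozide induction; library tested in dose series, with ATPLite reagent added in the multiplex.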
With `CN(C)S(=O)(=O)c1ccc(NC(=O)COC(=O)Cn2[nH]c(=O)c3ccccc3c2=O)cc1`, the Potency entry was “inactive”.

With `CN1C(=O)c2ccc(NC(=O)C3CCCCC3)cc2C1=O`, the Potency entry was “inactive”.

Turning to `O=C(Nc1ccccc1C(F)(F)F)N1CCCC1c1cccnc1` (stereo not drawn), the Potency result is “inactive”.

Regarding `O=C(Cc1c(F)cccc1Cl)Nc1ncc([N+](=O)[O-])s1`, the Potency was 10 µM (active).

Regarding `Cc1cc(-c2ccccc2)n2nc(C)c(-c3ccccc3)c2n1`, the Potency result is “inactive”.

Turning to `CC(=O)NC(=O)c1ccccc1O`, the Potency result was “inactive”.

As for `Cn1cc(/C=C/c2nc3ccccc3c(=O)n2-c2cccc([N+](=O)[O-])c2)c2ccccc21`, the Potency result was “inactive”.

In the case of `CC(CO)(CO)NC(=O)c1ccc(=O)[nH]n1`, the Potency entry is “inactive”.

Consider `O=C1CCCN1CCCNc1ncnc2c1[nH]c1ccccc12`, for which the Potency entry is “inactive”.

With `O=C(CNCc1cccs1)Nc1cc(S(=O)(=O)N2CCCC2)ccc1Cl`, the Potency result is “inactive”.

As to `CCOC(=O)C1=C(N)N2C(=O)C(C)SC2=C(C(=O)OCC)C1c1cc(OC)c(OC)c(OC)c1` (stereo not drawn), the Potency result is “inactive”.

For `Cc1ccc2c(c1)c1ncn(Cc3ccc(F)cc3)c(=O)c1n2C`, the Potency entry is “inactive”.

In the case of `O=c1c2ccccc2nc2n1C(CSc1ccc(Cl)cc1)CN2` (stereo not drawn), the Potency result is “inactive”.

Take `Cc1c(Cl)c([N+](=O)[O-])nn1Cc1ccc(C(=O)N/N=C\c2cc(Cl)ccc2O)o1`: the Potency is 1.58 µM (active).

As for `CC(=O)Nc1ccc(NC(=O)c2sc3nc4c(c(-c5ccc(C)cc5)c3c2N)CCC4)cc1`, the Potency result is “inactive”.

In the case of `COC(=O)CNc1nc(Cl)nc(N2CCC(C)CC2)n1`, the Potency result was “inactive”.

With `CC(O)COc1ccccc1` (stereo not drawn), the Potency entry was “inactive”.

Consider `COC(=O)c1ccccc1NC(=O)CSc1nnnn1C`, for which the Potency result is “inactive”.

Regarding `COc1ccc2c(c1)SC(C)CC2=O` (stereo not drawn), the Potency entry was “inactive”.

Consider `COCc1cc(=O)[nH]c(SC)n1`, for which the Potency result is “inactive”.

On to `CCc1c(C)nc2c(-c3ccccc3)c(C)nn2c1Nc1ccc(NC(C)=O)cc1`, for which the Potency entry is “inactive”.

As for `NS(=O)(=O)c1ccc(Nc2nc(-c3ccccc3)cs2)cc1`, the Potency is 11.2 µM (active).

`CC1CC(=O)Nc2ccccc2N1S(=O)(=O)c1cccs1` (stereo not drawn): the Potency entry is “inactive”.

Turning to `Cc1cccc(Cn2c(SCCO)nc3c2c(=O)n(C)c(=O)n3C)c1`, the Potency result was “inactive”.

Regarding `O=C(NNS(=O)(=O)c1ccccc1)c1cnn(-c2ccc(Cl)cc2)c1C(F)(F)F`, the Potency entry was “inactive”.

For `NC(=O)[C@H]1CC2(CC(c3cccc(NC(=O)[C@H]4CCC(=O)N4)c3)=NO2)CN1C(=O)c1ccccc1C(=O)c1ccccc1` (stereo partly drawn), the Potency result is “inactive”.

In the case of `CCOc1cc(N2CCOCC2)c(OCC)cc1NC(=O)c1ccc(C)s1`, the Potency result is “inactive”.

Take `O=C(O)CC1(CC(=O)Nc2cccc(C(F)(F)F)c2)CCCC1`: the Potency result is “inactive”.

Take `Cc1ncn2cc(-c3ccc(Cl)cc3Cl)[nH]c(=O)c12`: the Potency entry is “inactive”.

For `Cc1nnc(SCC(=O)N2CCc3ccccc3C2)s1`, the Potency entry was “inactive”.

In the case of `O=[N+]([O-])/C=C1\CCCCCN1`, the Potency result was “inactive”.

As for `COc1ccc(CC(=O)NCC(=O)N/N=C/c2cc(Br)ccc2OC)cc1`, the Potency entry was “inactive”.

Turning to `COc1cc2c(cc1OC)CC(=O)N(CCCN(C)C[C@H]1Cc3cc(OC)c(OC)cc31)CC2`, the Potency result was “inactive”.

Take `CCOC(=O)c1ccc(N=C2SC(C(=O)NC)CC(=O)N2CCc2ccccc2)cc1` (stereo not drawn): the Potency result was “inactive”.

As to `Cc1cc(N2CCN(Cc3ccc4c(c3)OCO4)CC2)n2ncnc2n1`, the Potency result was “inactive”.

With `CCOC(=O)c1c(NC(=O)NC(C)(C)C)sc2c1CCN(C)C2`, the Potency entry was “inactive”.

Consider `Clc1ccc2nc(-c3ccccc3)nc(C(Cl)Cl)c2c1`, for which the Potency was 1.41 µM (active).

For `CCN(CC)S(=O)(=O)c1ccc(Cl)c(NC(=O)c2ccncc2)c1`, the Potency entry is “inactive”.

Take `CN(NC(=O)c1ccccc1F)c1nc(C(F)(F)F)nc2ccccc12`: the Potency entry is “inactive”.

With `Cn1nnc(NC(=S)NC(=O)c2ccccc2)n1`, the Potency result was “inactive”.

For the compound `O=C(Nc1ccncc1)c1c(F)cccc1F`, the Potency is 12.6 µM (active).

As for `CCOC(=O)c1c(C)nn(-c2ncccc2NC(=O)CCC(=O)O)c1C`, the Potency result was “inactive”.

Consider `CN1CCN(S(=O)(=O)c2ccc(NC(=O)c3ccco3)cc2)CC1`, for which the Potency result was “inactive”.

In the case of `CCc1ccc2nc(Nc3ncc(C(C)=O)c(C)n3)nc(C)c2c1`, the Potency entry was “inactive”.

As for `CCC(C)N1C(=S)SC(C)(C)C1N(O)C(=O)NC1CCCCC1` (stereo not drawn), the Potency entry was “inactive”.

Consider `COc1ccc(N(Cc2ccccc2)S(=O)(=O)c2cccc(C(=O)O)c2)cc1`, for which the Potency result is “inactive”.

As for `CCCC(=O)Nc1ccc(C(=O)N/N=C/c2ccc[nH]2)cc1`, the Potency result is “inactive”.

With `c1ccc(-c2nc(NCc3ccco3)c3ccccc3n2)cc1`, the Potency result is “inactive”.

As for `CN(C)c1cc[n+](Cc2ccccc2)cc1`, the Potency is 7.08 µM (active).

As for `O=C(CCCN1C(=O)/C(=C/c2ccco2)SC1=S)Nc1ccccc1`, the Potency was 25.1 µM (active).

As for `Cc1ccc(NC(=O)C(C)c2cccc(C(=O)c3ccccc3)c2)cc1` (stereo not drawn), the Potency was 25.1 µM (active).

On to `C/C(=N\NC(=O)Cc1ccc(F)cc1)c1ccc(F)cc1`, for which the Potency result is “inactive”.

Take `O=C(N/N=C/c1cccc([N+](=O)[O-])c1)c1ccncc1`: the Potency result is “inactive”.

As to `CCN(CC)S(=O)(=O)c1ccc(N(C)Cc2ccc(C(F)(F)F)cc2)nc1`, the Potency is 10 µM (active).

`COc1cccc(Nc2nnc(SCC(=O)N3CC(=O)Nc4ccccc43)s2)c1`: the Potency entry is “inactive”.

On to `O=c1[nH]c(N2CCN(Cc3ccc4c(c3)OCO4)CC2)nc2c1CCCC2`, for which the Potency result was “inactive”.

In the case of `O=C(Nc1ccc(N2CCN(C(=O)c3ccccc3)CC2)c(Cl)c1)c1cccnc1`, the Potency is 22.4 µM (active).

Consider `Nc1nnc(SCC(=O)NC2CCCc3ccccc32)s1` (stereo not drawn), for which the Potency entry is “inactive”.

As for `CC(C)Sc1nnc([C@H](Cc2ccccc2)NC(=O)OC(C)(C)C)o1`, the Potency entry is “inactive”.

With `c1ccc(Nc2nc(N3CCOCC3)c3ccccc3n2)cc1`, the Potency was 12.6 µM (active).

`COCCn1c(CN(Cc2ccccc2)Cc2ccccc2)nc2c1c(=O)n(C)c(=O)n2C`: the Potency entry was “inactive”.

For the compound `Cn1c(=O)c(=O)n(C)c2cc(S(=O)(=O)NCCN3CCN(c4ccccc4F)CC3)ccc21`, the Potency entry is “inactive”.

For the compound `O=C(CC(c1ccccc1)c1cc(Cl)ccc1O)NCCN1CCOCC1` (stereo not drawn), the Potency result is “inactive”.

On to `COC(=O)c1ccc(CSc2ccccc2C)o1`, for which the Potency entry is “inactive”.

Regarding `COc1ccc(/C=C/c2nnc(NC(=O)C(C)C)s2)cc1`, the Potency entry was “inactive”.

As to `CC1CCCCN1S(=O)(=O)c1ccc(C(=O)Nc2nnc(-c3cccs3)o2)cc1` (stereo not drawn), the Potency was 11.2 µM (active).

Take `CCc1ccc(-c2nn(-c3ccccc3)cc2CSC(=N)N)cc1`: the Potency is 17.8 µM (active).

As to `O=P(O)(CN1CCCCCC1)C1Cc2ccccc2C1`, the Potency result was “inactive”.

On to `O=S(=O)(Nc1ccccn1)c1ccc(Oc2ccccc2)cc1`, for which the Potency result is “inactive”.

Regarding `Cc1ccc(S(=O)(=O)NNC(=S)NC(C)(C)C)cc1`, the Potency result was “inactive”.

For `Cc1ccc(F)cc1NC(=O)Cc1nn(C)c(=O)c2ccccc12`, the Potency was 14.1 µM (active).

For `COc1ccc(OC)c(C(=O)CSc2nnc(-c3cccs3)o2)c1`, the Potency entry was “inactive”.

Turning to `O=C(Nc1nnc(-c2ccco2)o1)c1ccc(S(=O)(=O)N2CCOCC2)cc1`, the Potency entry is “inactive”.

As to `COc1ccc2c(c1)OC(O)(C(F)(F)C(F)F)CC2=O` (stereo not drawn), the Potency was 20 µM (active).

As to `Cc1c(C)c(C)c2[nH]c(=S)[nH]c2c1C`, the Potency result was “inactive”.

As for `C=CCNC(=S)NNC(=O)c1cc(Cl)ccc1OC`, the Potency entry is “inactive”.

With `CN(C)c1ccc(/C=C/C(=O)c2ccc(O)cc2)cc1[N+](=O)[O-]`, the Potency entry is “inactive”.

On to `CCN1/C(=C/C(=S)Nc2ccccc2)Sc2ccccc21`, for which the Potency result was “inactive”.

`Cn1c(CSCC(=O)Nc2ccccc2)nnc1SCc1ccccc1`: the Potency entry was “inactive”.

For the compound `O=C(CCCCCNC(=O)c1ccccc1)N/N=C/c1ccccc1`, the Potency entry is “inactive”.

With `Cc1ccc(-n2[nH]c(C)c(/C=N/NC(=O)c3cccc([N+](=O)[O-])c3)c2=O)cc1C`, the Potency is 5.01 µM (active).

`CN(c1ccc(OCC(=O)NC2=NCCS2)cc1)S(=O)(=O)c1ccc(F)cc1`: the Potency result was “inactive”.

With `CC1Cc2ccccc2N1S(=O)(=O)c1ccc(Cl)nc1` (stereo not drawn), the Potency entry is “inactive”.

In the case of `CC(C)(C)c1cc(C(=O)N/N=C/c2ccc([N+](=O)[O-])s2)n[nH]1`, the Potency entry is “inactive”.

`CCC(C)N1C(=O)S/C(=C/c2ccc(Sc3nc4ccccc4[nH]3)o2)C1=O` (stereo not drawn): the Potency was 10 µM (active).

For the compound `O=C(Nc1cnn(Cc2ccc(Cl)cc2)c1)C1CCCC1`, the Potency is 0.794 µM (active).

In the case of `COc1ccc(OCC(=O)Nc2cc(C)c(Cl)cc2OC)c([N+](=O)[O-])c1`, the Potency result was “inactive”.

As to `CC1=CC(C)(C)NC(=S)N1NC(=O)c1ccccc1Cl`, the Potency result is “inactive”.

As to `Nc1ccc(C(=O)OCC(=O)NC2CCS(=O)(=O)C2)cc1[N+](=O)[O-]` (stereo not drawn), the Potency result was “inactive”.

With `C/C(=N\NC(=O)CNC(=O)C(c1ccccc1)c1ccccc1)c1ccc(C)cc1`, the Potency is 12.6 µM (active).

Regarding `COc1cccc2c(=O)n(CC(=O)N3CCCCCC3)ccc12`, the Potency entry is “inactive”.

On to `Cc1nn(Cc2ccc(Cl)c(Cl)c2)c(C)c1NC(=O)c1cc(C2CC2)on1`, for which the Potency is 17.8 µM (active).

In the case of `Cc1cnc(NC(=O)CSc2c(Cl)cccc2Cl)s1`, the Potency entry is “inactive”.

Consider `Cc1cc(Nc2ccc(Cl)cc2)nc(N2CCOCC2)n1`, for which the Potency result was “inactive”.

On to `CCOC(=O)CN(C(=O)COc1nc(-c2ccccc2)cc(C)c1C#N)c1ccc(F)cc1`, for which the Potency result is “inactive”.

In the case of `Cc1[nH]n(-c2cccc(Cl)c2)c(=O)c1/C=N/n1c(C)nc2ccccc2c1=O`, the Potency result was “inactive”.

As to `Cc1nc(CNS(=O)(=O)c2cccnc2)cs1`, the Potency result was “inactive”.

Consider `CC(C)(C)n1cnnc1Sc1ccc([N+](=O)[O-])cn1`, for which the Potency entry is “inactive”.

Turning to `O=C(/C=C/Nc1ccc(S(=O)(=O)Nc2cnc3ccccc3n2)cc1)c1cccnc1`, the Potency entry was “inactive”.

In the case of `CCOC(=O)N/N=C1\CC(C)S(=O)(=O)c2ccc(Cl)cc21` (stereo not drawn), the Potency result is “inactive”.

`O=C(Nc1ccc2ccccc2c1)/C(=C/c1cccc(Br)c1)NC(=O)c1ccco1`: the Potency entry is “inactive”.

With `CCC(=O)Nc1ccc(C(=O)Nc2cccc(OC)c2)cc1`, the Potency result is “inactive”.

On to `CSc1nc(-c2ccccc2)nc(C(Cl)Cl)n1`, for which the Potency was 11.2 µM (active).

For `COC(=O)c1ccc(CN(c2ccccc2OC)S(=O)(=O)c2cccs2)o1`, the Potency result is “inactive”.

As to `O=c1c2ccccc2cnn1Cc1n[nH]c(=S)n1-c1ccccc1F`, the Potency entry was “inactive”.

Consider `CC(=O)Nc1cccc(OCC(=O)/C=C2\N(C)c3ccccc3C2(C)C)c1`, for which the Potency is 11.2 µM (active).

In the case of `O=C(CCl)Nc1ccc(Sc2ccc(NC(=O)CCl)cc2)cc1`, the Potency entry is “inactive”.

For `N#Cc1c(NC(=O)c2ccc(N3CCOCC3)c([N+](=O)[O-])c2)sc2c1CCCC2`, the Potency was 5.62 µM (active).

(Values after PubChem BioAssay AID1688 (National Center for Advancing Translational Sciences (NCATS), 2009).)
